This is an account of results in publication PMC5540273 (PLoS ONE, 2017).

Among the test systems are CSF1R-autoinhibited; CSF1R; CSK; CSNK1A1L; CSNK1A1; CSNK1D; CSNK1E; CSNK1G1; CSNK1G2; CSNK1G3; CSNK2A1; CSNK2A2; DAPK1; DAPK2; DAPK3; DDR1.
Common to all, as to conditions: concentration: 1 μM, replicates: in singlicate; n = 1
The subject of the next test is T1, CTK.
T1 construct: gene MATK

Another test has as its system T2, DCAMKL1.
T2 construct: gene DCLK1

For the next test, the system named is T3, DCAMKL2.
T3 construct: gene DCLK2

The subject of another test is T4, DCAMKL3.
T4 construct: gene DCLK3
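Further: KINOMEscan kinase panel screen.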

As to `O=C(NCCCN1CCCC1=O)c1cnc(NCc2cc(Cl)ccc2Cl)nc1NC1CCNCC1`, the “%Inh” value in the test on CSF1R-autoinhibited came out at 1%; in the test with CSF1R it was 100%; in the test with CSK it was 0%; in the test on CSNK1A1L, 1%; in the test on CSNK1A1, 36%; in the test on CSNK1D it was 28%. For the same compound, the “%Inh” value worked out at 87% in the test with CSNK1E; 1% with CSNK1G1; 0% with CSNK1G2; 0% with CSNK1G3; 0% in the test on CSNK2A1; 7% in the test on CSNK2A2. For the same compound, the “%Inh” value was determined as 5% in the test on CTK; 14% in the test with DAPK1; 0% in the test on DAPK2; 0% with DAPK3; 17% in the test with DCAMKL1; 12% in the test with DCAMKL2. The “%Inh” value in the test with DCAMKL3 and in the test with DDR1 was 0% each time.
`O=C(Nc1n[nH]c2nc(-c3ccco3)c(Br)cc12)c1ccc(CN2CCCC2)cc1.O=C(O)[C@H](O)[C@@H](O)C(=O)O` [SB-742352]: the “%Inh” value is on record as 0% in the test on CSF1R-autoinhibited; 71% in the test with CSF1R; 0% in the test with CSK; 0% in the test with CSNK1A1L; 0% with CSNK1A1; 0% in the test with CSNK1D. Besides, the “%Inh” value in the test on CSNK1E is on record as 0%; in the test with CSNK1G1, 0%; in the test on CSNK1G2, 0%; in the test on CSNK1G3, 0%; with CSNK2A1, 0%; with CSNK2A2, 29%. In addition, the “%Inh” value in the test with CTK is 15%; in the test on DAPK1 it was 0%; in the test on DAPK2, 0%; in the test on DAPK3, 0%; with DCAMKL1, 0%; in the test with DCAMKL2, 0%. Moreover, the figures for the “%Inh” value in the test on DCAMKL3 and with DDR1 were 28% and 19%, respectively.
As to `Cl.Fc1ccccc1COc1ccc(Nc2ncnc3ccc(-c4nnc(C(F)(F)F)o4)cc23)cc1Cl` [GW424170], the “%Inh” value in the test with CSF1R-autoinhibited amounted to 0%; with CSF1R, 6%; in the test on CSK it was 0%; in the test with CSNK1A1L it was 0%; in the test on CSNK1A1, 0%; with CSNK1D, 5%. The “%Inh” value in the test with CSNK1E worked out at 22%; with CSNK1G1, 0%; with CSNK1G2, 0%; in the test on CSNK1G3 it was 30%; in the test with CSNK2A1 it was 0%; with CSNK2A2, 15%. Moreover, the “%Inh” value in the test on CTK is 0%; in the test with DAPK1 it was 0%; in the test with DAPK2, 0%; in the test on DAPK3, 5%; in the test with DCAMKL1, 10%; in the test with DCAMKL2 it was 1%. The “%Inh” value is reported as 7% in the test on DCAMKL3 and 6% in the test on DDR1.
On to `Fc1cccc(COc2ccc(Nc3ncnc4cc[nH]c34)cc2Cl)c1`, for which the “%Inh” value in the test with CSF1R-autoinhibited amounted to 0%; with CSF1R, 6%; in the test with CSK it was 24%; with CSNK1A1L it was 6%; with CSNK1A1, 2%; in the test with CSNK1D, 0%. Moreover, the “%Inh” value in the test with CSNK1E amounted to 10%; in the test on CSNK1G1 it was 18%; in the test on CSNK1G2, 18%; with CSNK1G3, 4%; in the test with CSNK2A1 it was 36%; with CSNK2A2, 22%. Besides, the “%Inh” value is 53% with CTK; 20% in the test on DAPK1; 45% with DAPK2; 22% with DAPK3; 29% in the test with DCAMKL1; 8% in the test with DCAMKL2. Besides, the “%Inh” value in the test with DCAMKL3 came to 8%; with DDR1, 9%.
For the compound `Fc1cccc(COc2ccc(Nc3ncnc4nn5ccccc5c34)cc2Cl)c1` [GW689066], the “%Inh” value in the test with CSF1R-autoinhibited was 37%; in the test on CSF1R it was 0%; with CSK, 0%; with CSNK1A1L, 0%; with CSNK1A1, 0%; with CSNK1D, 3%. Also, the “%Inh” value with CSNK1E is recorded as 14%; with CSNK1G1 it was 0%; in the test on CSNK1G2 it was 0%; with CSNK1G3 it was 3%; in the test with CSNK2A1, 0%; with CSNK2A2, 0%. For the same compound, the “%Inh” value was 0% with CTK; 0% with DAPK1; 0% in the test with DAPK2; 7% in the test with DAPK3; 0% in the test on DCAMKL1; 0% with DCAMKL2. The “%Inh” value in the test on DCAMKL3 is 9%; in the test on DDR1, 0%.
For the compound `OCCOCCn1ccc2ncnc(Nc3ccc(Oc4cccc(Cl)c4)c(Cl)c3)c21`, the “%Inh” value in the test with CSF1R-autoinhibited, with CSF1R, in the test with CSK, in the test with CSNK1A1L, in the test on CSNK1A1 and in the test on CSNK1D was 0% in each case. The “%Inh” value with CSNK1E, in the test on CSNK1G1, in the test with CSNK1G2, in the test with CSNK1G3, in the test with CSNK2A1 and in the test on CSNK2A2 was 0% each time. Also, the “%Inh” value in the test on CTK is 0%; with DAPK1, 0%; in the test on DAPK2, 0%; with DAPK3, 0%; in the test on DCAMKL1, 36%; in the test on DCAMKL2, 0%. Also, the “%Inh” value in the test with DCAMKL3 and in the test on DDR1 was 0% each time.
Turning to `CCc1nc(-c2cccc(C)c2)c(-c2ccnc(NC(=O)c3ccccc3)c2)s1`, the “%Inh” value in the test with CSF1R-autoinhibited came out at 11%; in the test with CSF1R it was 11%; with CSK it was 1%; in the test with CSNK1A1L, 39%; in the test on CSNK1A1 it was 81%; in the test with CSNK1D it was 89%. Besides, the “%Inh” value turned out to be 82% in the test on CSNK1E; 0% in the test with CSNK1G1; 3% with CSNK1G2; 0% with CSNK1G3; 12% in the test on CSNK2A1; 29% in the test on CSNK2A2. Further, the “%Inh” value with CTK came to 0%; in the test with DAPK1 it was 23%; in the test on DAPK2 it was 0%; in the test on DAPK3 it was 0%; in the test on DCAMKL1, 11%; with DCAMKL2, 6%. The “%Inh” value with DCAMKL3 and in the test with DDR1 was 0% in each case.
As for `c1ccc(-c2ccc3c(-c4ccnc(Nc5ccc6c(c5)OCCO6)n4)cnn3n2)cc1` [GW818941], the “%Inh” value in the test with CSF1R-autoinhibited is 0%; with CSF1R, 1%; with CSK, 84%; in the test on CSNK1A1L it was 0%; with CSNK1A1, 40%; with CSNK1D, 8%. In addition, the “%Inh” value with CSNK1E turned out to be 0%; in the test with CSNK1G1, 1%; with CSNK1G2, 11%; in the test with CSNK1G3 it was 27%; with CSNK2A1, 18%; with CSNK2A2, 9%. The “%Inh” value amounted to 2% in the test with CTK; 0% with DAPK1; 0% in the test with DAPK2; 0% in the test with DAPK3; 0% in the test with DCAMKL1; 0% with DCAMKL2. The “%Inh” value in the test on DCAMKL3 and in the test on DDR1 was 0% in each case.
For `Cc1ccc(NC(=O)c2cccc(C#N)c2)cc1-c1ccc(C(=O)Nc2ccncc2)cc1` [GSK1398463], the “%Inh” value worked out at 0% with CSF1R-autoinhibited; 98.3% in the test on CSF1R; 0% with CSK; 15% with CSNK1A1L; 0% in the test on CSNK1A1; 19% in the test on CSNK1D. The “%Inh” value with CSNK1E came to 29%; in the test on CSNK1G1, 23%; in the test on CSNK1G2, 1%; in the test with CSNK1G3, 41%; in the test with CSNK2A1 it was 0%; in the test on CSNK2A2, 9%. The “%Inh” value in the test on CTK came to 19%; in the test on DAPK1, 0%; in the test on DAPK2, 0%; with DAPK3, 6%; in the test with DCAMKL1, 19%; with DCAMKL2 it was 15%. For the same compound, the figures for the “%Inh” value in the test on DCAMKL3 and in the test on DDR1 were 0% and 100%, respectively.
`CSc1ccc(NC2=C(c3ccccc3Cl)C(=O)NC2=O)cc1` [SB-342411]: the “%Inh” value stood at 0% with CSF1R-autoinhibited; 7% with CSF1R; 7% with CSK; 0% in the test with CSNK1A1L; 0% with CSNK1A1; 2% in the test on CSNK1D. Also, the “%Inh” value with CSNK1E was determined as 19%; in the test on CSNK1G1, 16%; in the test with CSNK1G2, 0%; with CSNK1G3, 0%; in the test with CSNK2A1, 2%; in the test with CSNK2A2 it was 10%. The “%Inh” value was determined as 0% in the test with CTK; 30% with DAPK1; 16% with DAPK2; 11% in the test on DAPK3; 2% in the test with DCAMKL1; 0% in the test on DCAMKL2. Moreover, the “%Inh” value was determined as 43% in the test on DCAMKL3 and 10% in the test on DDR1.
Take `C[C@H]1CC[C@@H](C(=O)Nc2ccccc2)CN1c1cc(-c2ccc3c(N)n[nH]c3c2)nc(N)n1` [GSK2283293]: the “%Inh” value is 26% in the test with CSF1R-autoinhibited; 0% in the test with CSF1R; 0% in the test on CSK; 16% in the test on CSNK1A1L; 0% with CSNK1A1; 0% with CSNK1D. Moreover, the “%Inh” value with CSNK1E is 7%; in the test on CSNK1G1 it was 7%; in the test on CSNK1G2, 0%; with CSNK1G3 it was 7%; with CSNK2A1 it was 12%; with CSNK2A2 it was 0%. Besides, the “%Inh” value is 0% in the test on CTK; 7% in the test on DAPK1; 0% in the test with DAPK2; 0% with DAPK3; 23% with DCAMKL1; 0% in the test on DCAMKL2. The results for the “%Inh” value in the test with DCAMKL3 and in the test with DDR1 were 8% and 0%, respectively.
